Assay outcomes: PubChem, National Center for Advancing Translational Sciences (NCATS)
FLuc counter = counter-screen for miR-21 project: firefly luciferase inhibitors or activators; purified FLuc, Km substrates, luminescence inhibition; Potency, µM (highest dose often 57.5 µM), actives largely listed as inhibitors; hit rate 6.9% among 360,000; further: nearly all actives have a fitted effect of over 55% in size
Target sequence (P08659 whole entry, looked up): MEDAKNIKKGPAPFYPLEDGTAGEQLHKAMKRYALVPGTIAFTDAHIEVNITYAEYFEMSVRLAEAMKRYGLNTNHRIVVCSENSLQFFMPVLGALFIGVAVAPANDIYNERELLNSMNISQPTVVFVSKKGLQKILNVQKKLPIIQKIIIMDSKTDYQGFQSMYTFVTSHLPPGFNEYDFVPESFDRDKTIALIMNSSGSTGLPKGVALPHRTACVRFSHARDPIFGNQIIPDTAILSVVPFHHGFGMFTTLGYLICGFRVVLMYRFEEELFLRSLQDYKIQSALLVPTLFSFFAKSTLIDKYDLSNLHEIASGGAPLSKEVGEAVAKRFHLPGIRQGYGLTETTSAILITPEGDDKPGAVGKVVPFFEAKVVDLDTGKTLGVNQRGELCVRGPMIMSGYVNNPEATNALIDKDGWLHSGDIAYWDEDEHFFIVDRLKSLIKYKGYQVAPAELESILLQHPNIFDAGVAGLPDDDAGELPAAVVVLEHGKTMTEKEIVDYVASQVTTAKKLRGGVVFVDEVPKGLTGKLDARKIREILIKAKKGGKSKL
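Purified P. pyralis luciferase (10nM final) with 10uM D-luciferin and 10uM ATP (Km levels) in 50mM Tris acetate pH 7.5, 10mM Mg acetate, 0.01% Tween-20, 0.05% BSA; qHTS 6-point titration, ~60 µM downward; luminescence read.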
NPC1 prom act = activators of NPC1 promoter | Huh7 NPC1 promoter luciferase reporter, 24 h | Potency, µM (titrated, usually from 9.22 µM), hits mostly activators | hit rate 2.4% among 320,000 | AID 485313; further: nearly all actives have a fitted effect of over 60% in size
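Readout is luciferase luminescence, reflecting NPC1 promoter activation in stably transfected Huh7 cells after 24 h compound exposure at 37 °C in reduced-serum medium with 10% FBS.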
ELG1 DNA repair = blocks ELG1-dependent DNA repair in HEK293T cells | HEK293T ELG1-luciferase reporter, luminescence, 16 h; DNA damage induced by 5-fluorouridine | Potency, µM (series often up to 46.1 µM), actives largely listed as inhibitors | hit rate 2.3% among 330,000 | AID 504467; further: nearly all actives have a fitted effect of over 55% in size
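In this reporter screen, reduction of luminescence relative to DMSO vehicle indicated activity. Compounds and 5-fluorouridine were added together to 2,000 cells per well, incubated for 16 hr at 37 °C, then developed with ONE-Glo.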
SMN2 splice enh = SMN2 splice variant enhancement. HEK293 SMN2-luciferase splicing reporter, luminescence, 30-36 h. Potency, µM (top dose mostly 46.1 µM), hits mostly activators. hit rate 2.8% among 210,000. AID 1458; further: nearly all actives have a fitted effect of over 55% in size
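qHTS luciferase splicing reporter: luminescence rises when SMN2 exon 7 is included in transfected HEK293 cells. Compound exposure lasted 30-36 h at 37C, with 4.5 mM final sodium butyrate as control, followed by a ONE-Glo read.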
Rab9 prom act = Rab9 promoter activation; Huh7 Rab9 promoter-luciferase reporter, luminescence, 24 h; Potency, µM (titrated, usually from 9.22 µM), hits mostly activators; hit rate 2.8% among 320,000; further: nearly all actives have a fitted effect of over 60% in size
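Luminescence read-out: Huh7 cells stably expressing Rab9-luciferase, treated 24 h with compound at 37 °C, then lysed with luciferase reagent for 10 min at ambient before reading.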
ELG1 genotoxic = genotoxicity induction in ELG1-luciferase HEK293T cells | HEK293T ELG1-luciferase reporter, luminescence, 16 h | hit rate 1.3% among 330,000 | Potency, µM (highest dose often 46 µM), actives largely listed as activators | AID 504466; further: nearly all actives have a fitted effect of over 60% in size
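ELG1-luciferase HEK293T cells, 2,000/well; compound pinned in; 16 hr, 37 °C, 5% CO2; ONE-Glo, 30 min RT; luminescence on CCD imager.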
Hits are given with their value; n = inactive; u = inconclusive; x = not tested or not shown; ! = not confirmed by another sample; [ ] = remark or other dose. Shown are actives, neighbours in structure and some others; about 9.4% of the full set was active somewhere. The call rests on the fitted dose curve; in most records, active means well fitted curve in the direction sought with a large enough effect; inconclusive means small, poorly fitted or top-dose-only effect, or another doubt; inactive means no such curve, though single readings can be large; an effect the other way counts as inactive or inconclusive.

SMILES	FLuc counter	NPC1 prom act	ELG1 DNA repair	SMN2 splice enh	Rab9 prom act	ELG1 genotoxic
CCC(/C=C1\Sc2ccc(OC)cc2N1CCO)=C\c1sc2ccc(OC)cc2[n+]1CCO	15µM	n	u	n	n	n
CCc1cc2c(-c3ccccc3)cc(=O)oc2c2c1OCN(Cc1ccc(F)cc1)C2	n	x	x	n	x	x
O=C(c1cccc(Br)c1)c1coc2ccc(O)cc12	3.01µM	u	u	x	u	u
Cc1ccc(C(=O)NCCC(=O)N2CCOCC2)cc1	11µM	1.6µM	u	x	2.5µM	13µM
Clc1ccccc1Nc1nnc(-c2ccncc2)s1	0.953µM	0.562µM	u	3.16µM	0.447µM	u
Cc1ccc(-n2c(C)cc(C(=O)CSc3nnnn3C)c2C)cc1	2.69µM	0.708µM	u	u	0.708µM	n
O=C(Nc1ccc2oc(-c3cccc(F)c3)nc2c1)c1ccc2ccccc2c1	n	x	x	n	x	x
CC(C)(C)c1ccc(-c2noc(CCC(=O)Nc3cccc(Cl)c3)n2)cc1	u	x	x	n	x	x
O=C(CN1CCN(CC(=O)Nc2ccc(-c3ccccc3)cc2)CC1)Nc1ccc(F)cc1	n	n	n	x	n	n
O=C(Nc1nc(-c2ccccn2)cs1)C1CCCC1	23.9µM	n	u	n	u	n
Cc1ccccc1NC1=NC(C)(C)N=C(N)N1	n	n	n	0.22µM	n	n
CCOc1ccc(C(=O)NC(=S)Nc2cccc(S(=O)(=O)NC3=NCCC3)c2)cc1	12µM	n	n	n	n	u
C/C(=N\Nc1ccc([N+](=O)[O-])cc1)c1ccc(N2CCOCC2)cc1	8.5µM	n	u	x	n	n
CCCCC#Cc1nc(NC)c2ncn([C@@H]3O[C@H](CO)[C@@H](O)[C@H]3O)c2n1	x	n	x	x	n	x
C=CCn1c(C)cc(C2=NNC(=NCc3ccccc3)SC2)c1C	19µM	u	u	13µM	2.2µM	u
C/C(Cl)=C/Cn1c(NCCN(C)C)nc2c1c(=O)n(C)c(=O)n2C	n	n	n	n	n	n
O=C(CSc1n[nH]c(=O)n1C1CC1)c1ccc2c(c1)OCCO2	13.5µM	u	n	x	u	n
Cn1c(=O)c2c(nc3n(-c4ccc(O)cc4)c(-c4ccc(Br)cc4)cn23)n(C)c1=O	n	x	x	n	x	x
COc1ccc(/C=C(\C#N)c2nc(-c3cc(Cl)ccc3OC)cs2)cc1	n	x	x	n	x	x
NC(=S)N=Nc1c(O)n(CCCl)c2ccc(Br)cc12	n	n	14.6µM	x	n	n
COc1ccc(CNC(=O)CC23CC4CC(CC(C4)C2)C3)cc1	n	n	n	x	n	n
O=C1/C(=C\c2ccc(O)c(O)c2)N=C2CCCCCN12	19µM	n	u	x	n	u
Cc1ccc(C)c2[nH]c(=O)c(CN(Cc3cccs3)C(=S)NCc3ccco3)cc12	n	n	16.4µM	n[1.84 µM]	n	n
COc1ccc(-c2cc(C(=O)N3CCCC(C(F)(F)F)C3)c3ccccc3n2)cc1OC (configuration not stated)	u	n	u	x	n	n
CCOC(=O)c1ccc(NC(=O)c2ccc(NC(=O)c3ccccc3)cc2)cc1	n	n	n	u	n	u
SMILES	FLuc counter	NPC1 prom act	ELG1 DNA repair	SMN2 splice enh	Rab9 prom act	ELG1 genotoxic
COc1ccc(/C=N/NC(=O)c2ccn[nH]2)cc1CSc1ccccn1	11µM	u	u	x	u	u
O=C(O)/C=C\c1cn(-c2ccccc2)nc1-c1cc2ccccc2o1	13µM	n	u	n	n	n
CC(=O)N1CCN(c2ccc(NC(=O)c3ccccc3Br)cc2Cl)CC1	u	n	u	n	n	n
O=C(Cc1ccccc1)Nc1ccc(NC(=O)C2CC2)nc1	n	n	n	n	n	n
C=CC1=C(C(=O)O)N2C(=O)C(NC(=O)/C(=N\O)c3csc(N)n3)C2SC1 (configuration not stated)	x	x	x	n	x	x
COc1ccc(Br)c2c1-c1nc(NC(=O)c3ccc(F)cc3)sc1C2	n	x	x	n	x	x
COc1ccc2nc(SCc3cccc(C)c3)nc(C)c2c1	11µM	u	u	20µM	4µM	u
Fc1cc(Cl)c(OCc2noc(-c3ccsc3)n2)c(Cl)c1	u	u	u	x	3.2µM	n
COc1cccc(/C=N/NC(=S)NC2CC3CCC2C3)c1OC (configuration not stated)	n	n	u	x	n	n
Cc1ccc(O)c(NC(=O)c2noc3c2CCCCC3)c1	4.8µM	2.8µM	u	4µM!	u	u
Cc1ccc(NC(=O)COC(=O)C2CC2)cc1Cl	15µM	n	u	x	n	n
NC1=NC2C(N=C(Br)N2[C@@H]2O[C@H]3COP(=O)(O)O[C@@H]3[C@@H]2O)C(=O)N1 (some centres not stated)	x	x	x	n	x	x
O=C(CSc1ccccn1)Nc1ccc(NC(=O)CSc2ccccn2)cc1	n	n	n	n	n	n
COc1cccc(CNC(=O)C2CCCN(c3nn4cc(-c5ccc(C)cc5)nc4s3)C2)c1 (configuration not stated)	7.6µM	x	x	x	x	x
CCc1cc2c(=O)c(-c3ccc4c(c3)OCCO4)c(C)oc2cc1OS(C)(=O)=O	n	n	23µM	n	n	n
CN(C)C(=O)COC(=O)/C=C/c1cn(-c2ccccc2)nc1-c1cccs1	19µM	n	n	n	n	n
O=C(NC1CCCCC1)C(=S)NCc1ccccc1	21µM	u	u	u	u	n
COc1cccc(-c2noc(-c3cc(C(C)C)[nH]n3)n2)c1OC	17µM	x	x	x	x	x
CCCCOc1cccc(C(=O)Nc2cccc(-c3nc4ncccc4o3)c2C)c1	u	x	x	n	x	x
